Assay results: PubChem BioAssay

Molecular target: Neurogenic locus notch homolog protein 2 (Homo sapiens) (UniProt Q04721)
Assay: Notch2 binders on small-molecule microarrays, primary screen, biochemical, small-molecule microarray, 635 nm fluorescence, stem cell growth factors (AID 1073)
Conditions: Notch2 binding, higher = more signal

Sequence of Neurogenic locus notch homolog protein 2 (Homo sapiens) (Q04721 whole entry, looked up): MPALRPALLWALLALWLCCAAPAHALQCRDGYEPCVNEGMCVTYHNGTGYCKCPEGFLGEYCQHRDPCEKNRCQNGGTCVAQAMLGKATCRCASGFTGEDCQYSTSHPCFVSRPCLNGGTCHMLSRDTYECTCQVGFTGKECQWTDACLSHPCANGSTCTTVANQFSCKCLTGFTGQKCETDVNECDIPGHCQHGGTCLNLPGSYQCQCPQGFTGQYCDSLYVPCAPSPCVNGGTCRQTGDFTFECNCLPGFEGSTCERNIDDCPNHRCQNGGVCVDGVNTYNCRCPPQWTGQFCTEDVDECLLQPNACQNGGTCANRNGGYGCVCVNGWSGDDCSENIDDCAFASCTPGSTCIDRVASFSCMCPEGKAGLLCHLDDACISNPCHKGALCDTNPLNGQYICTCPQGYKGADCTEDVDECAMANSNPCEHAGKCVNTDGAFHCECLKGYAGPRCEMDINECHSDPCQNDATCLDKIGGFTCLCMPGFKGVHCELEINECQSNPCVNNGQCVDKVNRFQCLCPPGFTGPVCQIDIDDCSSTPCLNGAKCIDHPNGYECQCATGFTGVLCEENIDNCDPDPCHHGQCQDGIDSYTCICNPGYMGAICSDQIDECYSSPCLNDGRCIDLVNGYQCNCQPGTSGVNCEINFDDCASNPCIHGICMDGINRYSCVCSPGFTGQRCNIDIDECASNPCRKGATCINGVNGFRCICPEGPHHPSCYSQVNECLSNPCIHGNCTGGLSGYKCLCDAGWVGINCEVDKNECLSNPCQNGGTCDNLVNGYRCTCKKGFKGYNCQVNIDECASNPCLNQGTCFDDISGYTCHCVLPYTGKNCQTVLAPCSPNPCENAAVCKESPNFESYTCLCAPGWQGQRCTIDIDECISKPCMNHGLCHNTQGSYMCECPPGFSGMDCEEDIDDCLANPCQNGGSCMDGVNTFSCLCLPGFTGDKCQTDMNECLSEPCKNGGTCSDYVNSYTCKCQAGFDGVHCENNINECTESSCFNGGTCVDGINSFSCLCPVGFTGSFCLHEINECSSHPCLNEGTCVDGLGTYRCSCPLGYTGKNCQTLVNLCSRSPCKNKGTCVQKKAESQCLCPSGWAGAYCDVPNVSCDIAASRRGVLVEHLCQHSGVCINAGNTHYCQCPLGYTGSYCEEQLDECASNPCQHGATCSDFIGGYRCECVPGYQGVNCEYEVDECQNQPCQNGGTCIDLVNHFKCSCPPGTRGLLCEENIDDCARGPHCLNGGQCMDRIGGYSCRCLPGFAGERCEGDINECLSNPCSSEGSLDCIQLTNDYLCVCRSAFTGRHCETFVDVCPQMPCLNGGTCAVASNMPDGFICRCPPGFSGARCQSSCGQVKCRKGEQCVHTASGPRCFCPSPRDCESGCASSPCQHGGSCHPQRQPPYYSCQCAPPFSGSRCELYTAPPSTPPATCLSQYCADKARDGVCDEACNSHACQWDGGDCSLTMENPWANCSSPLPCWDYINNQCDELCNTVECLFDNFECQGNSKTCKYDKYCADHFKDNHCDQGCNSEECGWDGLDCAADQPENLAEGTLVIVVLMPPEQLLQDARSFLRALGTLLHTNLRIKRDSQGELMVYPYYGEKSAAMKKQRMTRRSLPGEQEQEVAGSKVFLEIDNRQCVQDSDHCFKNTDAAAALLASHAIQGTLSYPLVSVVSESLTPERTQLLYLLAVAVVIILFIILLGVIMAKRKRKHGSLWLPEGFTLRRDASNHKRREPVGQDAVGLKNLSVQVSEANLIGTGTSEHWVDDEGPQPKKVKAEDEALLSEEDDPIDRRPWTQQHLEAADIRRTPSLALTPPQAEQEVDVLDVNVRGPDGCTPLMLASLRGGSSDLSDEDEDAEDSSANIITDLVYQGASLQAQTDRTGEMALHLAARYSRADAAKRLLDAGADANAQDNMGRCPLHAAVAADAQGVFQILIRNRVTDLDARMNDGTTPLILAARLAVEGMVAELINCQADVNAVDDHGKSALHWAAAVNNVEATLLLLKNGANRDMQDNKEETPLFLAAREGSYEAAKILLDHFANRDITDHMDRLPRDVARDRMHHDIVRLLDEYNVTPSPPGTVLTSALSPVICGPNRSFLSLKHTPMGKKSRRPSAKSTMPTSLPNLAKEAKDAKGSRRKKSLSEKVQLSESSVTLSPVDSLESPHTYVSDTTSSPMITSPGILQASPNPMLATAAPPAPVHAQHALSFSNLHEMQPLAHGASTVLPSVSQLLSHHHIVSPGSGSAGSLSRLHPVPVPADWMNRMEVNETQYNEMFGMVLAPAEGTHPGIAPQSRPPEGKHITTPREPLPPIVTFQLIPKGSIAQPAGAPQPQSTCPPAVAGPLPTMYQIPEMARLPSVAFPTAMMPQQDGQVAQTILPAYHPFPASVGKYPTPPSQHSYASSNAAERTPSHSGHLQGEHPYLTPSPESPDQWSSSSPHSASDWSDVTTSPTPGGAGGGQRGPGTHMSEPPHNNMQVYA

Structure (SMILES)	composite z-score
CC(C)CNC(=O)[C@@]1(C)c2ccccc2C(=O)N(Cc2cc(F)cc(C(F)(F)F)c2)[C@H]1c1ccc(CO)cc1	-0.102
NCCCC[C@@H]1NC(=O)[C@H]2C[C@@H](C(=O)O)[C@@H](c3cccc(OCCO)c3)N2C1=O	1.61
CC(C)C[C@@H]1NC(=O)[C@H]2C[C@@H](C(=O)NCCCCCNC(=O)CS)[C@@H](c3ccc(O)cc3)N2C1=O	0.74
CO[C@H]1O[C@H](CO)[C@@H](OC(=O)Nc2ccccc2)[C@@H]2OC(=O)[C@H](Cc3ccccc3)C/C=C/C[C@@H](Cc3ccccc3)C(=O)O[C@@H]12	1.48
CC(C)CNC(=O)[C@@H]1c2ccccc2C(=O)N(Cc2ccccc2Cl)[C@H]1c1ccc(CO)cc1	-0.595
CCc1cccc(NC(=O)O[C@H]2[C@H](OC(=O)Nc3ccc4c(c3)OCO4)[C@H](OC(=O)Nc3ccc4c(c3)OCO4)[C@@H](OC)O[C@@H]2CO)c1	0.603
CCN(CC)c1ccc(N2CC=CC34O[C@@H]5C=CCOC(=O)[C@@H]5[C@H]3C(=O)N(CCCO)[C@@H]4C2=O)cc1 (some centres not stated)	-1.04
C=C(CCCC)/C(=C/C[C@H](OC(C)=O)c1cccc(OCCO)c1)c1cc(C(=O)OC)ccc1OC	-0.393
C=C(COC)/C(=C/C[C@H](OC(=O)c1ccncc1)c1ccc(OCCO)cc1)c1cc(C(=O)OC)ccc1OC	0.0841
NC(=O)NCC#Cc1ccc2c(c1)[C@]1(C(=O)N2)[C@H](C(=O)Nc2nc3ccccc3s2)[C@H]2C(=O)O[C@H](c3ccccc3)[C@H](c3ccccc3)N2[C@@H]1c1ccc(OCCO)cc1	0.614
C=CCNC(=O)[C@H]1[C@@H]2C(=O)O[C@@H](c3ccccc3)[C@@H](c3ccccc3)N2[C@@H](c2ccc(O)cc2)[C@]12C(=O)Nc1ccc(C#CC3=CCCCC3)cc12	0.706
C=CCC(OC(C)=O)[C@@H]1[C@@H](N(Cc2cccc3ccccc23)C(=O)c2ccc(-c3ccccc3)cc2)c2cc(OCCCO)ccc2N1C(=O)c1ccc2ccccc2n1 (some centres not stated)	0.285
O=C1c2ccccc2[C@](Cc2ccccc2I)(C(=O)O)[C@H](c2ccc(CO)cc2)N1Cc1ccccc1	0.19
CC(C)[C@@H](C(=O)O)n1cc(-c2ccccc2)nn1	0.964
C/C=C/CN(C(=O)C#Cc1ccccc1)[C@H](CO[Si](C)(C)C(C)(C)C)c1ccccc1	-1.58
COCCOC(=O)N1C(=O)[C@@]2(c3cc(C#CCCO)ccc31)[C@H](c1ccc(O)cc1)N1[C@H](c3ccccc3)[C@H](c3ccccc3)OC(=O)[C@H]1[C@@H]2C(=O)N1CCc2cc(OC)c(OC)cc2C1	1.36
Cc1ccc(S[C@]2(C(=O)NC3CC3)CC(=O)N(Cc3cc(C(F)(F)F)cc(C(F)(F)F)c3)[C@@H]2c2ccc(CO)cc2I)cc1	-0.262
C[N+](C)(C)CCCC[C@@H]1NC(=O)[C@H]2C[C@@H](C(=O)NCCCCCNC(=O)CS)[C@@H](c3ccc(O)cc3)N2C1=O	0.363
CC[C@H](C)C(=O)O[C@H]1CC[C@]2(C)C3=C(CCC2C1(C)C)[C@]1(C)CC[C@H]([C@H](C)CCCC(C)C)[C@@]1(C)CC3 (some centres not stated)	0.414
COCCOC(=O)N1C(=O)[C@@]2(c3cc(C#CCC(C(=O)OC)C(=O)OC)ccc31)[C@H](C(=O)N1CCCCCCC1)[C@H]1C(=O)O[C@H](c3ccccc3)[C@H](c3ccccc3)N1[C@@H]2c1ccccc1OCCO	1.39
C=CCOC(=O)[C@H]1[C@@H]2C(=O)O[C@@H](c3ccccc3)[C@@H](c3ccccc3)N2[C@@H](c2ccc(OCCOC(=O)[C@H]3C[C@H]4C(=O)NCC(=O)N4[C@H]3c3ccc(O)cc3)cc2)[C@]12C(=O)Nc1ccc(I)cc12	0.636
CC#CCO[Si](C#CCCCCCC)(C(C)C)C(C)C	-1.9
CC(c1ccccc1)C(O)C1C=CC2C(=O)N(c3ccccc3)C(=O)C2N1Nc1ccc(C#N)cc1 (configuration not stated)	1.59
O=C1c2ccccc2[C@@]2(Cc3ccccc3N(Cc3ccccc3)C2=O)[C@H](c2ccc(CO)cc2)N1Cc1ccccc1	-0.476
CC(C)CNC(=O)[C@@H]1c2ccccc2C(=O)N(CC23CC4CC(CC(C4)C2)C3)[C@H]1c1ccc(CO)cc1	0.632

Molecular target: Pro-neuregulin-1, membrane-bound isoform (Homo sapiens) (UniProt Q02297)
Assay: NRG1 binders on small-molecule microarrays, primary screen, psychiatric disease protein project, biochemical, small-molecule microarray, fluorescence 635/667 (AID 1075);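 note: score combines 667 nm spot fluorescence with signal to noise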
Conditions: NRG1 binding, 635 nm fluorescence, higher = more signal

Sequence of Pro-neuregulin-1, membrane-bound isoform (Homo sapiens) (Q02297 whole entry, looked up, canonical isoform): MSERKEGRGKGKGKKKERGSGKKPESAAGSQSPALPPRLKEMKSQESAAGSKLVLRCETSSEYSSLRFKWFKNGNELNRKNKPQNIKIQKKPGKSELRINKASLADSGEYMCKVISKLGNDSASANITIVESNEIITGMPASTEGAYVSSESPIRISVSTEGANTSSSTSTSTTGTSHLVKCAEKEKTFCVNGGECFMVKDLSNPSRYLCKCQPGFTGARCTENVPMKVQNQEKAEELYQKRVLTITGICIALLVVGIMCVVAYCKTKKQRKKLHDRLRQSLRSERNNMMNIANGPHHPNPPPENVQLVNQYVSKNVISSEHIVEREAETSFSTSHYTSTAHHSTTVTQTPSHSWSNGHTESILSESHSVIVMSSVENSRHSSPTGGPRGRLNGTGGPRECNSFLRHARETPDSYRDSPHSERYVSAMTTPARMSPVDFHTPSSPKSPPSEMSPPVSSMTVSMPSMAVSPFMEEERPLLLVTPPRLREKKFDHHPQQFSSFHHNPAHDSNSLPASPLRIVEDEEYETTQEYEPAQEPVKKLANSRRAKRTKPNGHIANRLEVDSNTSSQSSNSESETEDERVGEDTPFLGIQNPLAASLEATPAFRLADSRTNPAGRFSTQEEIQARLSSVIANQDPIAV

Structure (SMILES)	composite z-score
COCCOC(=O)N1C(=O)[C@@]2(c3cc(C#CCNC(N)=O)ccc31)[C@H](C(=O)NC[C@H](O)c1ccccc1)[C@H]1C(=O)O[C@H](c3ccccc3)[C@H](c3ccccc3)N1[C@@H]2c1ccc(OCCO)cc1	0.634
COC(=O)[C@@]1(Cc2ccc(F)cc2)[C@H]2c3cc(C(=O)N(C)C)n(CCn4cc([N+](=O)[O-])nc4C)c3C[C@H]2CN1C(=O)c1ccccc1	1.36
CN(C)CCCCNC(=O)[C@H]1C[C@H]2C(=O)N[C@@H](Cc3ccccc3)C(=O)N2[C@H]1c1cccc(OCCO)c1	0.136
CCCCN1CC=CC23O[C@@H]4/C=C\CCC(C)OC(=O)C4[C@H]2C(=O)N(C(C)CO)[C@@H]3C1=O (some centres not stated)	-1
CCCCC(=C=CC[C@@H](O)c1cccc(OCCO)c1)CCO	-0.0951
CN1C=C(C(=O)OCCS(C)(=O)=O)C(C(=O)OCCS(C)(=O)=O)=CC(CCCO)=CC1c1ccc(CN2CCCC2)cc1 (configuration not stated)	2.02
C#CCN(C/C=C/c1ccccc1)[C@H](CO[Si](C)(C)C(C)(C)C)c1ccccc1	-0.267
O=C1O[C@H](c2ccccc2)[C@H](c2ccccc2)N2[C@H]1[C@@H](C(=O)N1CCN(c3ncccn3)CC1)[C@]1(C(=O)Nc3ccccc31)[C@H]2c1ccc(O)cc1	1.23
[N-]=[N+]=NCc1ccccc1[C@@H]1OC(c2ccc(OCCCO)cc2)=N[C@]1(Cc1ccccc1)C(=O)NCc1ccccc1	1.56
C=CCOC(=O)[C@H]1[C@@H]2C(=O)O[C@@H](c3ccccc3)[C@@H](c3ccccc3)N2[C@@H](c2ccc(OCCOC(=O)[C@@H]3C[C@@H]4C(=O)N[C@@H](CC(C)C)C(=O)N4[C@@H]3c3ccc(O)cc3)cc2)[C@]12C(=O)Nc1ccc(I)cc12	1.33
CC(C)CNC(=O)[C@@]1(C)c2ccccc2C(=O)N(Cc2cc(F)cc(C(F)(F)F)c2)[C@H]1c1ccc(CO)cc1	0.669
NCCCC[C@@H]1NC(=O)[C@H]2C[C@@H](C(=O)O)[C@@H](c3cccc(OCCO)c3)N2C1=O	2.05
CC(C)C[C@@H]1NC(=O)[C@H]2C[C@@H](C(=O)NCCCCCNC(=O)CS)[C@@H](c3ccc(O)cc3)N2C1=O	1
CO[C@H]1O[C@H](CO)[C@@H](OC(=O)Nc2ccccc2)[C@@H]2OC(=O)[C@H](Cc3ccccc3)C/C=C/C[C@@H](Cc3ccccc3)C(=O)O[C@@H]12	1.14
CC(C)CNC(=O)[C@@H]1c2ccccc2C(=O)N(Cc2ccccc2Cl)[C@H]1c1ccc(CO)cc1	-1.27
CCc1cccc(NC(=O)O[C@H]2[C@H](OC(=O)Nc3ccc4c(c3)OCO4)[C@H](OC(=O)Nc3ccc4c(c3)OCO4)[C@@H](OC)O[C@@H]2CO)c1	0.979

Structure (SMILES)	composite z-score
CCN(CC)c1ccc(N2CC=CC34O[C@@H]5C=CCOC(=O)[C@@H]5[C@H]3C(=O)N(CCCO)[C@@H]4C2=O)cc1 (some centres not stated)	0.986
C=C(CCCC)/C(=C/C[C@H](OC(C)=O)c1cccc(OCCO)c1)c1cc(C(=O)OC)ccc1OC	-0.578
C=C(COC)/C(=C/C[C@H](OC(=O)c1ccncc1)c1ccc(OCCO)cc1)c1cc(C(=O)OC)ccc1OC	0.358
NC(=O)NCC#Cc1ccc2c(c1)[C@]1(C(=O)N2)[C@H](C(=O)Nc2nc3ccccc3s2)[C@H]2C(=O)O[C@H](c3ccccc3)[C@H](c3ccccc3)N2[C@@H]1c1ccc(OCCO)cc1	-0.029
C=CCNC(=O)[C@H]1[C@@H]2C(=O)O[C@@H](c3ccccc3)[C@@H](c3ccccc3)N2[C@@H](c2ccc(O)cc2)[C@]12C(=O)Nc1ccc(C#CC3=CCCCC3)cc12	0.0212
C=CCC(OC(C)=O)[C@@H]1[C@@H](N(Cc2cccc3ccccc23)C(=O)c2ccc(-c3ccccc3)cc2)c2cc(OCCCO)ccc2N1C(=O)c1ccc2ccccc2n1 (some centres not stated)	0.298
O=C1c2ccccc2[C@](Cc2ccccc2I)(C(=O)O)[C@H](c2ccc(CO)cc2)N1Cc1ccccc1	1.51
CC(C)[C@@H](C(=O)O)n1cc(-c2ccccc2)nn1	0.648
C/C=C/CN(C(=O)C#Cc1ccccc1)[C@H](CO[Si](C)(C)C(C)(C)C)c1ccccc1	-0.339
COCCOC(=O)N1C(=O)[C@@]2(c3cc(C#CCCO)ccc31)[C@H](c1ccc(O)cc1)N1[C@H](c3ccccc3)[C@H](c3ccccc3)OC(=O)[C@H]1[C@@H]2C(=O)N1CCc2cc(OC)c(OC)cc2C1	1.04
Cc1ccc(S[C@]2(C(=O)NC3CC3)CC(=O)N(Cc3cc(C(F)(F)F)cc(C(F)(F)F)c3)[C@@H]2c2ccc(CO)cc2I)cc1	0.212
C[N+](C)(C)CCCC[C@@H]1NC(=O)[C@H]2C[C@@H](C(=O)NCCCCCNC(=O)CS)[C@@H](c3ccc(O)cc3)N2C1=O	1.55
CC[C@H](C)C(=O)O[C@H]1CC[C@]2(C)C3=C(CCC2C1(C)C)[C@]1(C)CC[C@H]([C@H](C)CCCC(C)C)[C@@]1(C)CC3 (some centres not stated)	0.0345
COCCOC(=O)N1C(=O)[C@@]2(c3cc(C#CCC(C(=O)OC)C(=O)OC)ccc31)[C@H](C(=O)N1CCCCCCC1)[C@H]1C(=O)O[C@H](c3ccccc3)[C@H](c3ccccc3)N1[C@@H]2c1ccccc1OCCO	0.811
C=CCOC(=O)[C@H]1[C@@H]2C(=O)O[C@@H](c3ccccc3)[C@@H](c3ccccc3)N2[C@@H](c2ccc(OCCOC(=O)[C@H]3C[C@H]4C(=O)NCC(=O)N4[C@H]3c3ccc(O)cc3)cc2)[C@]12C(=O)Nc1ccc(I)cc12	0.346
CC#CCO[Si](C#CCCCCCC)(C(C)C)C(C)C	-0.353
